# From PubChem BioAssay (NCI)
# About 83,000 compounds went through this panel and 20% of them were active in at least one assay; those are over-represented in the sample as a whole.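 Step 1: grow cells in 96-well plates. Step 2: add test compound at a single concentration. Step 3: incubate 48 h. Step 4: record percent growth.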 Unmarked numbers belong to inactive results. Calls of active or inactive are those of the source. How the source made its calls: active means growth percent below 10; inactive means the rest.
# How the values were obtained:
# Experiment in all cases: NCI-60 one-dose screen, 48 h (100 = growth as untreated, 0 = no growth, -100 = all killed)
# Conditions in all cases: 10 µM unless noted
# HCT-15 colon = tested on: HCT-15 colon
# HT29 colon = tested on: HT29 colon
# SNB-75 CNS = tested on: SNB-75 CNS
# SNB-19 CNS = tested on: SNB-19 CNS
# U251 CNS = tested on: U251 CNS
# PC-3 prostate = tested on: PC-3 prostate
# SK-MEL-5 melanoma = tested on: SK-MEL-5 melanoma
# UACC-62 melanoma = tested on: UACC-62 melanoma
# LOX IMVI melanoma = tested on: LOX IMVI melanoma
# SK-MEL-28 melanoma = tested on: SK-MEL-28 melanoma
Structure (SMILES),growth (HCT-15 colon),growth (HT29 colon),growth (SNB-75 CNS),growth (SNB-19 CNS),growth (U251 CNS),growth (PC-3 prostate),growth (SK-MEL-5 melanoma),growth (UACC-62 melanoma),growth (LOX IMVI melanoma),growth (SK-MEL-28 melanoma)
CCCCC/C=C/C(C)=C/C1CC(C)C/C=C/CCC(O)C(OC(N)=O)CCC(C)CC(O)C(C)C(=O)O1 (centres undefined),89.8%,96.9%,98.9%,183%,82.1%,73.7%,61.4%,82%,73.9%,85.7%
COc1ccc(-c2[nH][nH]c(=O)c2-c2nc3ccccc3s2)cc1,95.4%,106%,88.9%,102%,101%,102%,102%,98%,,112%
COc1cc(/C=N/NC(=O)c2cnn3c2NC(c2ccccc2)C3)ccc1Oc1ccccc1 (centres undefined),16.8%,0.454% (active),27.6%,39.2%,27.1%,19.6%,28.1%,12.6%,37.2%,34.9%
O=C(CCN1CCCC1)Nc1ccc2c(NCc3ccccc3)c3ccccc3nc2c1,20.6%,3.9% (active),-15.4% (active),5.52% (active),1.05% (active),-4.59% (active),17.2%,-16.1% (active),-45.6% (active),32.1%
CCCCCN1C=C/C(=C\C(=O)N(C)c2ccccc2Br)c2ccccc21,102%,98.3%,91.7%,94.6%,87.7%,92.1%,94.2%,81.6%,93.6%,105%
Nc1c(C(=O)Nc2ccnc3ccccc23)sc2nc3c(cc12)CN(Cc1ccccc1)CC3,69.9%,103%,110%,83.7%,98%,45.5%,9.7% (active),49.4%,69.6%,102%
CCCCCN1C=C/C(=C\C(=O)N2CCCc3ccccc32)c2ccccc21,102%,73.2%,108%,93.9%,87.6%,86.7%,92.7%,75.2%,87.3%,104%
O=C1c2ccccc2CCC12OC2c1cn(-c2ccccc2)nc1-c1ccc(Cl)cc1 (centres undefined),41.4%,102%,90.9%,91.9%,64.8%,83.6%,83.1%,63.8%,81.6%,100%
CC1(C)CC[C@]23CC[C@]4(C)[C@H](CC[C@@H]5[C@@]6(C)CCCNC(C)(C)[C@@H]6CC[C@]54C)[C@H]2[C@H]1OC3,-63.7% (active),-49.4% (active),3.81% (active),-20.2% (active),-75.6% (active),-10.7% (active),-7.69% (active),-51.1% (active),-94.9% (active),27.7%
COc1cc(C2C3=C(COC3=O)N(CCO)c3cc4c(cc32)CCC4)cc(OC)c1OC (centres undefined),10.9%,2.19% (active),61.3%,-12.9% (active),7.16% (active),21.3%,-60.3% (active),31.2%,21.6%,54.3%
O=S(=O)(NCCCNc1nccc(-c2c(-c3cccc(O)c3)nc3occn23)n1)c1ccc(Cl)cc1,98.7%,36.3%,92%,108%,102%,82.7%,39.8%,9.05% (active),,30.3%
CCc1ccc(CNc2ccc(N3CCOCC3)c(C(=O)O)c2)cc1,104%,96.4%,99.2%,107%,103%,106%,102%,102%,96.8%,107%
O=C(Nc1ccc(NC(=O)c2cc(=O)[nH]c3ccccc23)cc1)Nc1cccc(Cl)c1,103%,88.4%,74.4%,95.2%,89.4%,76.5%,92.9%,84.6%,87.7%,109%
Nc1ccccc1NC(=O)c1ccc(-n2nc(-c3ccccc3)c3ccccc32)cc1,76.7%,88.4%,38.4%,78.8%,-85.6% (active),58.6%,82.9%,77.5%,79.7%,99.7%
Cc1ccc(-c2csc(NC(=O)CSc3nc(-c4ccccc4)cc(=O)[nH]3)n2)cc1,94.5%,102%,96.1%,87.5%,92.2%,86.5%,87.4%,70%,96.5%,97.5%
COc1ccc(/C=C/c2nc(Nc3cccc(NC(C)=O)c3)c3ccccc3n2)cc1,70.9%,85%,90.5%,92.4%,88.5%,90%,87.5%,44.2%,59.3%,104%
COc1cc(-c2n/c(=C\c3c(O)[nH]c4ccc(Cl)cc34)cc3c2=Nc2ccccc2-3)ccc1F,46.4%,-10.3% (active),-39.5% (active),2.79% (active),-88.3% (active),-8.04% (active),27.6%,46.5%,,1.48% (active)
O=C(/C=C/c1c(-c2ccc(Cl)cc2)nn(-c2ccccc2)c1C(F)(F)F)c1ccc(Cl)cc1,77.7%,89.9%,86.1%,96.1%,86.3%,92.2%,85.3%,82.5%,75%,103%
C[C@H]1[C@H]2[C@H]3CC[C@@H]4[C@@]5(C)CC[C@H](O)C(C)(C)[C@@H]5CC[C@@]4(C)[C@]3(C)CC[C@]23CO[C@]1(C)[C@@H](C(=O)/C=C\c1ccco1)C3,106%,98.1%,78.4%,75.3%,69.4%,92.7%,8.55% (active),7.16% (active),89%,36.7%
NS(=O)(=O)c1ccc(Cn2c(SCC(=O)N/N=C/c3ccccc3O)nc3ccccc3c2=O)cc1,75%,86.3%,84.3%,55.6%,43.1%,67.9%,58.1%,38.1%,,57.7%
Cc1ccc(NC(=O)c2cc(-c3nc4ccccc4s3)c(=O)n(NS(=O)(=O)c3ccc(Cl)cc3)c2N)cc1,96%,108%,77.5%,101%,104%,100%,97.8%,93.2%,102%,115%
O=C(/C=C(O)/C=C/c1ccc(SC(F)(F)F)cc1)/C=C/c1ccc(SC(F)(F)F)cc1,88.5%,83.2%,115%,90.3%,66.5%,81%,91.4%,75.9%,,100%
CCSCC1CC(O)(c2ccccc2)CC(c2ccc(F)cc2)O1 (centres undefined),17.4%,2.51% (active),33.1%,36.1%,20.8%,9.83% (active),-36% (active),29.2%,,26.9%
COc1cc2c(=O)n(CCN(C)C)c3c4cc5c(cc4ccc3c2cc1OC)OCO5,-13.3% (active),0.585% (active),17.8%,6.11% (active),-4.24% (active),7.26% (active),-68.7% (active),-85.6% (active),,-33.9% (active)
CCN(Cc1ccccc1)c1ccc(C=O)cc1,91%,107%,82.1%,99.2%,92%,75.3%,98.9%,,91%,115%
c1ccc(-c2cn3c(ccc4ccccc43)n2)cc1,30.6%,19.8%,51.9%,65%,51.8%,72.2%,27.4%,,52.3%,
O=C(Nc1ccccc1C(=O)N/N=C(\c1ccccc1)c1ccccn1)c1ccc(F)cc1,32.5%,25.2%,16.2%,25.5%,17.8%,36.5%,-7.66% (active),1.28% (active),,33.7%
